The target of one assay is Albumin (Bos taurus) (UniProt P02769). The experiment in a line: compounds binding labelled BSA control protein – biochemical, small-molecule microarray, Alexa647 label, 635/667 nm fluorescence, artefact control for SMM control protein annotation, profiling panel (AID 1118).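 Note: score merges 667 nm emission intensity and signal-to-noise per printed compound spot.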 As to conditions: BSA-A647 binding, fluorescence 635 nm, higher = more signal.
The nature of assay [1]: probe aXIP binding to arrayed compounds – biochemical, NeuroSMM set, 635/667 nm fluorescence, primary screen (AID 1119).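 Note: probe is the protein aXip251-270 applied at 1 µg/mL to compound-printed slides; binding of probe to printed compounds measured as 667 nm fluorescence plus signal to noise.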 As to conditions: small-molecule microarray, higher = more signal, called active from +8 up or from −8 down.
Assay [2] in a line: probe aNOTCH3 binding on compound microarray – biochemical, small-molecule microarray, 635/667 nm fluorescence, primary screen (AID 1120).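 Note: probe is a biotin-tagged antibody raised against NOTCH3 rather than NOTCH3 protein; score merges spot fluorescence near 667 nm with spot signal to noise.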 As to conditions: higher = more signal.
Assay [3] is described as follows: probe aNOTCH2 binding on compound microarray – biochemical, small-molecule microarray, 635/667 nm fluorescence, primary screen (AID 1121).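 Note: score merges feature fluorescence read at 667 nm with its signal to noise.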 As to conditions: higher = more signal.
Assay [4] deals with Carbonic anhydrase 2 (Homo sapiens) (UniProt P00918). Put plainly: compounds binding carbonic anhydrase 2 – biochemical, small-molecule microarray, Alexa647-labelled CAII, profiling panel (AID 1122). As to conditions: CAII-A647 binding fluorescence, higher = more signal.
The nature of assay [5]: COS7 lysate on small-molecule microarray, probe aHis, 635 nm (AID 1123).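 Note: z-score combines 667nm fluorescence intensity with signal-to-noise per printed compound spot.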 As to conditions: COS7 cell lysate, fluorescence, higher = more signal.
Assay [6] is described as follows: probe aLAP1 signal on lysate-treated microarray – cell lysate, small-molecule microarray, COS7 lysate, primary screen (AID 1124).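 Note: lysate comes from COS7 cells expressing LAP1 and is applied at 0.3 µg/mL; score merges spot fluorescence near 667 nm with signal-to-noise over triplicate slides.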 As to conditions: probe aLAP1, fluorescence, higher = more signal.
The subject of a further assay is Sam68 (KHDRBS1). The experiment in a line: compounds binding KHDRBS1 protein – biochemical, small-molecule microarray, 635 nm fluorescence, primary screen (AID 1125).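 Note: score merges 667 nm channel intensity with signal to noise over triplicate slides.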 As to conditions: higher = more signal.
Assay [7] concerns Chordin-like protein 2 (CHRDL2). Put plainly: compounds binding chordin-like 2 – biochemical, small-molecule microarray, 635 nm fluorescence, primary screen (AID 1126).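 Note: printed compound slides probed with Chrdl2 protein at 4 µg/mL for 1 h at 4 C; score merges 667 nm emission intensity with signal to noise over three replicate slides.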 As to conditions: fluorescence 635 nm, higher = more signal.
Assay [8] deals with Concanavalin-A (Canavalia ensiformis) (UniProt P02866). The experiment in a line: compounds binding concanavalin A lectin – biochemical, small-molecule microarray, Alexa647 label, 635 nm, artefact control for SMM control protein annotation, primary screen (AID 1127).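 Note: z combines 667 nm emission intensity with signal-to-noise across three replicate slides.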 As to conditions: ConA-A647 binding fluorescence, higher = more signal.

The structures appear in SMILES notation. Activity calls are given as the source filed them.

Chain of Albumin (Bos taurus) (P02769 whole entry, looked up): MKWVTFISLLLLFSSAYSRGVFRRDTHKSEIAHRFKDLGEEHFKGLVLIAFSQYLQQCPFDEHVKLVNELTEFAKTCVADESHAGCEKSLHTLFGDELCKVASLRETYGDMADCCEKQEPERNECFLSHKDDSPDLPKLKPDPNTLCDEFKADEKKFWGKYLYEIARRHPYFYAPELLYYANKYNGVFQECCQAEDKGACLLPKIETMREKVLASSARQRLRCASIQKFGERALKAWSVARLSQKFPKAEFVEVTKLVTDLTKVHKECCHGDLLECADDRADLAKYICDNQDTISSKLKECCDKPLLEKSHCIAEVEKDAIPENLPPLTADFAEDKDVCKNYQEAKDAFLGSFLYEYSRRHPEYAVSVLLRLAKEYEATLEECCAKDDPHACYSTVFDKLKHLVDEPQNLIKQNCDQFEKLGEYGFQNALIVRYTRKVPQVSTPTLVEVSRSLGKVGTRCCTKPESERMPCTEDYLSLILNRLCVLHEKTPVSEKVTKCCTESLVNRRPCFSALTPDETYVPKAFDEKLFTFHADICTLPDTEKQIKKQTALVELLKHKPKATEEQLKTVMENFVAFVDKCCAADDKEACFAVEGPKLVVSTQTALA
Chain of Concanavalin-A (Canavalia ensiformis) (P02866 whole entry, looked up): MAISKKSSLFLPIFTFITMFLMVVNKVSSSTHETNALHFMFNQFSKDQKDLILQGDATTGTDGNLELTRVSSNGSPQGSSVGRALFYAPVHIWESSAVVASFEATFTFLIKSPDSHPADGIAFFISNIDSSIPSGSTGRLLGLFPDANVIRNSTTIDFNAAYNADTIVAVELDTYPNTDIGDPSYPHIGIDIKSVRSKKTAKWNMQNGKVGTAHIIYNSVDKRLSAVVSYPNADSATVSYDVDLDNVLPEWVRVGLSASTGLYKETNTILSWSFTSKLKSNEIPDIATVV

Regarding `COC(=O)CC=C[C@@H](C)[C@@H](C=NOCC[C@@H]1C=C[C@H](OC(C)=O)[C@@H](COC(C)=O)O1)OC`, the composite z-score in the assay with Albumin (Bos taurus) was -0.395; in assay [2], -0.0006; in [3] it was -0.115; in assay [4], -0.0197; in assay [5], 0.849; in assay [6], -0.0402. The composite z-score was 0.411 in the assay with Sam68 (KHDRBS1), 0.432 in assay [7] and -0.319 in assay [8]. In addition, the composite Z-score in [1] is 0.181 (inactive).

As to `COc1ccc(O[C@H]2C=C[C@@H](c3ccccc3)O[C@@H]2COC(=O)CCC(C)=NOC(C)CN2CCCc3nc(C)c(C)cc32)cc1` (stereo not given in full), the composite z-score with Albumin (Bos taurus) is 0.247; in [2], 0.0013; in assay [3], -0.106; in assay [4], 0.21; in assay [5], 0.676; in [6] it was 0.304. Moreover, the results for the composite z-score (in the assay on Sam68 (KHDRBS1); in assay [7]; in assay [8]) were 1.31, 0.43 and 1.01, respectively. For the same molecule, in assay [1], the composite Z-score is 1.32 (inactive).

With `C[C@@H](c1ccccc1)N1C(=O)[C@H]2[C@H]3[C@H](O)[C@H](O)CC(=O)[C@H]3CC[C@H]2C1=O`, the composite z-score is 0.587 in the assay with Albumin (Bos taurus); -0.367 in assay [2]; -0.226 in assay [3]; -0.125 in assay [4]; 0.241 in assay [5]; 0.567 in [6]. Moreover, the composite z-score came to 0.626 in the assay with Sam68 (KHDRBS1), 0.747 in assay [7] and 0.336 in assay [8]. Also, the composite Z-score in assay [1] is -0.0023 (inactive).

As to `COC(=O)[C@H]1O[C@@H](c2c(OC)c(OC)c(C)c(OC)c2OC)[C@H](C)[C@@H](O)[C@H]1C`, the composite z-score in the assay with Albumin (Bos taurus) was 0.354; in assay [2], 0.0414; in [3] it was -0.0349; in assay [4] it was 0.0615; in [5], 1.04; in [6], -0.203. Also, the composite z-score is 1.28 with Sam68 (KHDRBS1), 0.31 in assay [7] and 0.86 in assay [8]. The composite Z-score in [1] is 0.0421 (inactive).

As for `Cc1ccc(S(=O)(=O)NC(CCc2ccccc2)CC(=O)C(C)(C)C)cc1` (stereo not given), the composite z-score is -0.122 with Albumin (Bos taurus); 0.0591 in assay [2]; -0.0984 in assay [3]; 0.0117 in assay [4]; 0.0881 in [5]; -0.113 in assay [6]. In addition, the composite z-score in the assay with Sam68 (KHDRBS1) turned out to be 0.93; in assay [7] it was 0.686; in assay [8], 0.87. Besides, the composite Z-score in assay [1] was 0.6 (inactive).

For `CCOC(=O)[C@H](CC(C)C)NC(=O)CCC1CC(OC(=O)NCCc2ccc(F)cc2)CC2(CCCC(COC(=O)NCC(c3ccccc3)c3ccccc3)O2)O1` (stereo not given in full), the composite z-score was 0.436 with Albumin (Bos taurus); 0.0372 in assay [2]; -0.108 in [3]; 0.349 in [4]; -0.0758 in assay [5]; 0.0521 in [6]. Moreover, the values for the composite z-score (in the assay on Sam68 (KHDRBS1); in assay [7]; in assay [8]) were 1.11, 0.609 and 1.1, respectively. Moreover, the composite Z-score in assay [1] is 0.428 (inactive).

Regarding `O=C1[C@H]2[C@H]3[C@H](O)[C@H](O)CC(=NOCc4ccccc4)[C@@H]3CC[C@H]2C(=O)N1c1ccc(F)cc1F`, the composite z-score with Albumin (Bos taurus) was 0.137; in assay [2], 0.0303; in [3] it was -0.157; in assay [4], 0.243; in assay [5], 0.0305; in assay [6], -0.294. For the same molecule, the results for the composite z-score (with Sam68 (KHDRBS1); in [7]; in assay [8]) were -0.806, 0.0594 and 0.175, respectively. Also, in assay [1], the composite Z-score is -0.155 (inactive).

As to `C=CC[C@@H]1C=C[C@H](ON=C(C)CCC(=O)OC[C@H]2O[C@H](c3ccccc3)C=C[C@@H]2Oc2ccc(OC)cc2)[C@@H](CO)O1`, the composite z-score with Albumin (Bos taurus) is -0.1; in assay [2], -0.171; in assay [3] it was -0.177; in assay [4], -0.273; in assay [5], 0.342; in [6], -0.0007. Moreover, the composite z-score is 0.144 in the assay on Sam68 (KHDRBS1), -0.0018 in [7] and -0.152 in [8]. In addition, the composite Z-score in assay [1] was 0.741 (inactive).

With `C[C@@H]1CC[C@H]2C(=O)O[C@@H](COc3ccc(C(C)(C)C)cc3)CN2[C@@H]1c1ccc(Br)cc1`, the composite z-score was 0.0192 with Albumin (Bos taurus); -0.21 in assay [2]; -0.14 in assay [3]; -0.408 in assay [4]; -0.0056 in assay [5]; -0.239 in [6]. The composite z-score in the assay on Sam68 (KHDRBS1) is -0.558; in assay [7], -0.614; in assay [8], -0.619. Also, in assay [1], the composite Z-score is -0.695 (inactive).

Take `CO[C@@H]1C=CCC(=O)N[C@@H](C)C(=O)OC[C@@H](OC)[C@H](C)CCCC(=O)OC[C@H]1C`: the composite z-score with Albumin (Bos taurus) is -0.555; in [2] it was 0.0854; in assay [3] it was -0.208; in [4], -1.01; in [5], -1.96; in assay [6], 0.173. Besides, the composite z-score in the assay with Sam68 (KHDRBS1) is -0.248; in assay [7], 1.53; in [8], -0.997. Also, in assay [1], the composite Z-score was -0.31 (inactive).

Take `C#CCCCON=C1C[C@@H](O)[C@@H](O)[C@@H]2[C@@H]3C(=O)N(CCC(=O)OCC)C(=O)[C@@H]3CC[C@H]12`: the composite z-score with Albumin (Bos taurus) is 0.356; in assay [2] it was -0.042; in assay [3], -0.0837; in assay [4], 0.222; in [5], 0.769; in [6], 0.613. For the same molecule, the results for the composite z-score (in the assay with Sam68 (KHDRBS1); in assay [7]; in assay [8]) were 1.32, 0.247 and 1.07, respectively. Also, the composite Z-score in assay [1] is 0.269 (inactive).

Regarding `COc1ccc(COC(=O)NN=C2C[C@@H](O)[C@@H](O)[C@@H]3[C@@H]4C(=O)N(C5CCCCC5)C(=O)[C@@H]4CC[C@H]23)cc1`, the composite z-score with Albumin (Bos taurus) was 0.213; in assay [2], -0.365; in assay [3], -0.28; in assay [4], 0.262; in assay [5], -0.0294; in assay [6], -0.222. The composite z-score in the assay on Sam68 (KHDRBS1) was -0.331; in assay [7] it was -0.275; in [8], -1.14. Moreover, the composite Z-score in assay [1] is 1.22 (inactive).

In the case of `CC(C)CON=C1C[C@@H](O)[C@@H](O)[C@@H]2[C@@H]3C(=O)N(C4CCCCC4)C(=O)[C@@H]3CC[C@@H]12`, the composite z-score with Albumin (Bos taurus) is 0.401; in assay [2], -0.178; in assay [3], -0.177; in assay [4] it was 0.389; in assay [5], 1.73; in assay [6], -0.499. For the same molecule, the composite z-score in the assay with Sam68 (KHDRBS1) is 0.158; in [7], -0.329; in assay [8] it was 1.01. Besides, the composite Z-score in assay [1] was -0.0662 (inactive).

The record behind these values is PubChem BioAssay.
